# Source: PubChem BioAssay (NCATS)
# Unmarked numbers belong to inactive results. Active and inactive are the calls of the source. Calls follow the shape of the dose curve; as a rule, active = well fitted curve in the direction sought with a large enough effect; inconclusive = small, poorly fitted or top-dose-only effect, or another doubt; inactive = no such curve, though single readings can be large or run the other way.
# Test: Validation qHTS assay for inhibitors of Activation Induced Cytidine Deaminase (AID): UDG Counterscreen signal (AID 1347427); also: 0% is about no effect
# Conditions: biochemical UDG counterscreen, fluorescence signal; series mostly up to 115 µM; activity, negative = inhibition: at the top concentration
# Outline: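 Fluorescence at 560 nm excitation, 665 nm emission reports UDG signal after 250 mM NaOH (2x) addition and 30 min. Enzymes (AID 1 uM, UDG 2 U/mL, at 4/3x) preincubated 10 min with compound, then 4 h with 4x 250 nM DJC20/DJC23 substrate at room temperature.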
Compound,"activity, negative = inhibition [%]",outcome
S=C(NC1CCCCC1)N1CCC(c2cnc[nH]2)CC1,10.3,
COC(=O)[C@@H](N)CCCN=C(N)N[N+](=O)[O-],9.02,
NCCc1c[nH]c2ccccc12,5.88,
CC(=O)NCCc1c[nH]c2ccccc12,12.5,
CC[C@@H](C(N)=O)N1CCCC1=O,15.5,
O=C(N[C@H]1CN2CCC1CC2)c1ccc(Cl)cc1,7.56,
NC(=O)CN1CC(O)CC1=O (stereo not drawn),6.12,
CCCN(CCC)[C@@H]1CCc2ccc(O)cc2C1,10,
Cc1nccc2c1[nH]c1ccccc12,9.92,
C[N+]1(C)C2CCC1CC(OC(=O)C(CO)c1ccccc1)C2 (stereo not drawn),,inactive
O=C(O)Cc1cnc[nH]1,13.4,
C[C@@H]1O[C@H](C[N+](C)(C)C)C[C@H]1O,5.61,
CCCN1CCO[C@@H]2c3cc(O)ccc3OC[C@H]21,,inactive
CCCCc1ccc(C(=O)O)nc1,7.76,
CC1=NN=C(c2ccc(N)cc2)c2cc3c(cc2C1)OCO3,-19.4,
COc1cc(C(O)CN)ccc1O (stereo not drawn),7.42,
Clc1cnc(Oc2ccc(Oc3ncc(Cl)cc3Cl)cc2)c(Cl)c1,2.74,
O=C1CCCN1CC#CCN1CCCC1,11.5,
